Measured potencies and affinities stand elsewhere.
tested on: Escherichia coli; conditions: Concentration 20 uM; ASSAY_TEST Inhibition of Bacterial Growth; detection method Absorption (OD600); MEDIA CAMHB; plate type 384well; NBS; CORNING #3640; time 18 hr

| Compound | Inhibition |
| --- | --- |
| Cn1nnc2c(C(N)=O)ncn2c1=O [TEMOZOLOMIDE] | 6.63% |
| CC(=O)O[C@]1(C(C)=O)CC[C@H]2[C@@H]3C=C(C)C4=CC(=O)CC[C@]4(C)[C@H]3CC[C@@]21C [MEGESTROL ACETATE] | 0.92% |
| Cl.O.O=C1N(c2ccccc2)c2ccccc2C1(Cc1ccncc1)Cc1ccncc1 | 3.98% |
| COc1cc(C)c(/C=C/C(C)=C/C=C/C(C)=C/C(=O)O)c(C)c1C [ACITRETIN] | 4.27% |
| CC(c1cc2ccccc2s1)N(O)C(N)=O (stereo not drawn) [ZILEUTON] | 6.17% |
| COc1c2occc2cc2ccc(=O)oc12 [METHOXSALEN] | -6.11% |
| COc1cc2nc(N(C)CCCNC(=O)C3CCCO3)nc(N)c2cc1OC (stereo not drawn) [ALFUZOSIN] | -0.93% |
| CNCC[C@H](Oc1cccc2ccccc12)c1cccs1.Cl [DULOXETINE HYDROCHLORIDE] | 4.45% |
| CC(=O)CCCCn1c(=O)c2c(ncn2C)n(C)c1=O [PENTOXIFYLLINE] | 2.27% |
| CC(C)c1nc(CN(C)C(=O)N[C@H](C(=O)N[C@@H](Cc2ccccc2)C[C@H](O)[C@H](Cc2ccccc2)NC(=O)OCc2cncs2)C(C)C)cs1 [RITONAVIR] | -0.63% |
| CC[C@H](C)C(=O)O[C@H]1C[C@H](O)C=C2C=C[C@H](C)[C@H](CC[C@@H](O)C[C@@H](O)CC(=O)[O-])[C@H]21.[Na+] [PRAVASTATIN SODIUM] | 2.41% |
| CC1(C)S[C@@H]2[C@H](NC(=O)[C@H](N)c3ccc(O)cc3)C(=O)N2[C@H]1C(=O)O [AMOXICILLIN] | 7.14% |
| Cc1cnc(NC(=O)C2=C(O)c3ccccc3S(=O)(=O)N2C)s1 [MELOXICAM] | 7.37% |
| CCN(CC)CCOC(=O)C1(C2CCCCC2)CCCCC1.Cl [DICYCLOMINE HYDROCHLORIDE] | 0.37% |
| Cc1ccc(O)c([C@H](CCN(C(C)C)C(C)C)c2ccccc2)c1.O=C(O)C(O)C(O)C(=O)O [TOLTERODINE TARTRATE] | -0.28% |
| COc1ccc(C2CNC(=O)C2)cc1OC1CCCC1 (stereo not drawn) [ROLIPRAM] | 5.39% |
| COc1ccc(-c2oc3c(CC=C(C)C)c(O[C@@H]4O[C@H](CO)[C@@H](O)[C@H](O)[C@H]4O)cc(O)c3c(=O)c2O[C@@H]2O[C@@H](C)[C@H](O)[C@@H](O)[C@H]2O)cc1 [ICARIIN] | -5.7% |
| CCC(=O)O[C@]1(C(=O)SCF)[C@H](C)C[C@H]2[C@@H]3C[C@H](F)C4=CC(=O)C=C[C@]4(C)[C@@]3(F)[C@@H](O)C[C@@]21C [FLUTICASONE PROPIONATE] | 6.95% |
| COC(=O)C1=C(C)NC(C)=C(C(=O)O[C@@H]2CCCN(Cc3ccccc3)C2)[C@@H]1c1cccc([N+](=O)[O-])c1.Cl | -0.62% |
| Cl.Clc1ccccc1CN1CCc2sccc2C1 [TICLOPIDINE HYDROCHLORIDE] | 1.84% |
| NC(=O)c1cccnc1 [NIACINAMIDE] | 3.02% |
| CC(=O)Nc1nnc(S(N)(=O)=O)s1 [ACETAZOLAMIDE] | -1.89% |
| O=C1[C@H](CC[C@H](O)c2ccc(F)cc2)[C@@H](c2ccc(O)cc2)N1c1ccc(F)cc1 [EZETIMIBE] | -0.7% |
| COC(=O)C1=C(C)NC(C)=C(C(=O)OC(C)C)C1c1cccc2nonc12 (stereo not drawn) [ISRADIPINE] | -0.09% |
| CC(Cc1ccc(O)c(O)c1)(NN)C(=O)O.O (stereo not drawn) | 3.56% |
| CC(CN1c2ccccc2Sc2ccccc21)N(C)C.Cl (stereo not drawn) [PROMETHAZINE HYDROCHLORIDE] | 1.25% |
| CC(CCCCC(=O)Nc1ccc(C(F)(F)F)cc1)NCCc1c[nH]cn1.O=C(O)/C=C\C(=O)O.O=C(O)/C=C\C(=O)O (stereo not drawn) | 3.85% |
| CN(CCOc1ccc(NS(C)(=O)=O)cc1)CCc1ccc(NS(C)(=O)=O)cc1 [DOFETILIDE] | 6.72% |
